Source: PubChem BioAssay (NCI)
Compounds without any hit were thinned out: in the full panel of roughly 83,000, 20% have a hit.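 The endpoint reported here, percent growth, reads 100 for growth as untreated, 0 for no net growth and -100 for all cells dead.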 Values without a mark were called inactive. The source made the active and inactive calls. Rule for the calls: active = growth percent below 10; inactive = the rest.

What follows are compounds tested on SK-MEL-2 melanoma (assay: NCI-60 one-dose screen, 48 h (100 = growth as untreated, 0 = no growth, -100 = all killed)). Settings: 10 µM unless noted.
`CCCCCCCCN(CCCCCCCC)C(=O)CCl` was tested, and the growth was 108%.
With `O=C(Nc1ccc(-n2ccc3c(NC(=O)c4ccccc4)nccc32)cc1)c1ccc(N2CCOCC2)c(C(F)(F)F)c1` the growth was 21%.
For `O=C1/C(=C/c2ccccc2)SC(=Nc2ccccc2)N1Nc1ccccc1`, the growth was -25.2% (active).
In the case of `C[N+](C)(C)CC(=O)N/N=C\c1ccco1`, the growth was 111%.
Compound `CC(C)CCSc1nc(-c2ccc(F)cc2)c(C#N)c(N2CCN(C)CC2)n1` has a growth of 77.4%.
In the case of `CC(=O)Oc1c(Cl)c(Cl)c(Cl)c(Cl)c1Cl`, the growth was 90.1%.
With `CN(C)c1nc(-c2cccs2)n2nc(-c3ccc(Cl)cc3)cc2n1` the growth was 67%.
`COc1nccc2c(Sc3ccccc3)nc(N)nc12` was tested, and the growth was 101%.
With `c1cn2cc(-c3ccc4ncn(C5CCCCC5)c4c3)nc(-c3ccc4c(c3)ncn4C3CCCCC3)c2n1` the growth was -65.6% (active).
In the case of `CCc1onc(-c2ccc(OC)cc2)c1-c1ccccc1OCCN(CC)CC`, the growth was 94.9%.
In the case of `CCN(CCC#N)c1ccccc1`, the growth was 106%.
Compound `S=C(S)Oc1cccc2cccnc12` has a growth of 105%.
For `COc1ccccc1CNCCCN1C(=O)c2ccc3c4c(ccc(c24)C1=O)C(=O)N(CCCNCCCN)C3=O`, the growth was -47.3% (active).
Work on `CC(C)c1ccc(-c2cnc3nonc3n2)cc1` yielded a growth of 76.4%.
`CN1CCCN(CCNc2nccc(-c3c(-c4cccc(O)c4)nc4sccn34)n2)S1(=O)=O` was tested, and the growth was 22.1%.
With `COc1ccccc1CNCCCN1C(=O)c2ccc3c4c(ccc(c24)C1=O)C(=O)N(CCCCNCCCN)C3=O` the growth was -46.1% (active).
Work on `CCC(=O)OCc1ccc(OC)cc1` yielded a growth of 112%.
With `COc1ccc2[nH]cc(C3(c4c[nH]c5ccc(OC)cc45)C(=O)Nc4ccc(F)cc43)c2c1` the growth was 98.3%.
`CN1C(=O)NC(Cc2c[nH]c3c(Cl)cccc23)C1=O` (stereo not drawn) was tested, and the growth was 106%.
`NC(N)=N/N=C/c1ccc(Cl)cc1` was tested, and the growth was 95.9%.
For `CC(C)(c1ccccc1)c1cc(O)c(C(C)(C)c2ccccc2)cc1O`, the growth was 10.4%.
`COc1cc(-c2nn(C(=O)NCCN3CCN(C)CC3)cc2-c2ccncc2)ccc1Cl` showed a growth of 89.5%.
`CCCCCCCCCCCCCCCCCC(=O)[O][Sn]([CH2]CCC)([CH2]CCC)[CH2]CCC` was tested, and the growth was -60.7% (active).
Work on `CC(C)c1nc2ccccc2n1CC(=O)N/N=C/c1cccc(O)c1` yielded a growth of 107%.
With `O=C(Nc1ccc(Cl)cc1)c1cc(-c2ccc(Cl)cc2)c2sc(=O)[nH]c2n1` the growth was -29.3% (active).
With `Oc1ccc(-c2nnc3c4[nH]ccc4ncn23)cc1` the growth was 113%.
For `Cc1nc(N)nc2c1CCC(Nc1ccccc1)S2` (stereo not drawn), the growth was 102%.
In the case of `NNC(=O)CSc1nc2scc(-c3ccccc3)c2c(=O)n1-c1ccccc1`, the growth was 101%.
Work on `COC(=O)C(Br)(C(=O)OC)C(Br)C(Br)C(Br)c1ccccc1` (stereo not drawn) yielded a growth of 83.6%.
`COc1cnc2c(c1)C(=O)c1c-2n(CCCN2CCN(C)CC2)c(=O)c2cc(Cl)ccc12` was tested, and the growth was 32.3%.
`COc1cc([N+](=O)[O-])cc(OC)c1OC` gave a growth of 114%.
In the case of `O=c1oc2ccccc2cc1-c1cc(-c2ccc(-c3cc(-c4cc5ccccc5oc4=O)nc(-c4cc5ccccc5oc4=O)c3)cc2)cc(-c2cc3ccccc3oc2=O)n1`, the growth was 106%.
`CCCCCCCOc1cccc(/C=C2\N=C3SCCCN3C2=O)c1` was tested, and the growth was 95.5%.
For `CN(C)c1ccc(C2(Cl)c3ccccc3N(C)c3ccccc32)cc1`, the growth was 61.2%.
In the case of `O=C(Nc1cccc(-n2ccc3c(NC(=O)c4ccccc4)nccc32)c1)c1ccc(N2CCOCC2)c(C(F)(F)F)c1`, the growth was 13.4%.
Compound `Fc1ccc(-c2nc(-c3ccc(-c4nc5ccc(F)cc5[nH]4)cc3)no2)cc1` has a growth of 102%.
For `Clc1ccc(C2=NN[C@H](c3cn(-c4ccccc4)nc3-c3ccccc3)C2)cc1`, the growth was 91.4%.
In the case of `CNC1=C([N+](=O)[O-])C(c2ccccc2O)C(C#N)=C(c2cccs2)O1` (stereo not drawn), the growth was 74.2%.
